Screens (PubChem)
Pol kappa inh-1: inhibitors of human DNA polymerase kappa. purified Pol kappa, fluorescent DNA synthesis assay, 10 min. 0.53% of 400,000 active. Potency, µM (doses to about 107 µM), actives largely listed as inhibitors. Q9UBT6
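Activity was followed as the change in fluorescence between reads at 0 and 10 min after starting the reaction with 50 nM substrate. Beforehand, 10 nM polymerase had been preincubated with compound for 15 min at room temperature.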
POLB inh: DNA polymerase beta (human) inhibition; P06746; Pol beta primer extension/strand displacement, fluorescence kinetic; Potency, µM (doses to about 114 µM), usual class: inhibitors; 1.3% of 340,000 active; AID 485314
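Homogeneous kinetic assay of primer extension and strand displacement by 10 nM Pol beta, preincubated 15 min at room temperature with compound before 50 nM substrate (final) was added. Read at 0 and 10 min; four-parameter Hill fit.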
Pol eta inh-1: DNA polymerase eta (human) inhibition; AID 588591; Potency, µM (doses to about 114 µM), hits mostly inhibitors; recombinant Pol eta, fluorescent DNA replication assay; Q9Y253; 1.2% of 390,000 active
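Pol eta (10 nM) was preincubated with compounds for 15 min at room temperature, after which fluorescent replication substrate (50 nM final) was added to start the reaction. Fluorescence was read kinetically at 0 and 10 min.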
POLI inh: inhibitors of human DNA polymerase iota | Potency, µM (titrated, usually from 115 µM), actives largely listed as inhibitors | Q9UNA4 | Pol iota fluorescent replication assay, 10 min | 1% of 390,000 active
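Fluorescent replication assay read twice, at 0 min and 10 min after adding 50 nM (final) substrate. Enzyme (10 nM) and compounds were first incubated 15 min at room temperature; enzyme-free buffer wells were negative controls.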
FEN1 inh-1: blocks human flap endonuclease 1; P39748; 0.35% of 390,000 active; Potency, µM (titrated, usually from 114 µM), usual class: inhibitors; Recombinant FEN1 flap cleavage, fluorescence, 15 min; note: nearly all actives have a fitted effect of over 65% in size
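In this screen, 50 nM flap DNA substrate was added to 10 nM FEN1 pretreated with compound for 15 min at room temperature; cleavage was followed with reads at 0 and 15 min, and Hill fitting gave concentration–response parameters.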
WRN helicase inh: WRN helicase (human) inhibition. Potency, µM (highest dose often 114 µM), actives largely listed as inhibitors. WRN helicase unwinding, fluorescent forked duplex, kinetic. 0.46% of 360,000 active; note: nearly all actives have a fitted effect of over 55% in size
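Fluorescence dequenching readout, ex 525 nm/em 598 nm, kinetic mode: forked duplex DNA (100 nM final) with adjacent fluorophore and quencher unwound by WRN (20 nM final) with 2 mM ATP. Compound preincubation 15 min, room temperature.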
PGK validate: blocks T. brucei phosphoglycerate kinase; shares compounds with Pol kappa inh-1; TbPGK coupled GAPDH assay, Kinase-Glo luminescence; Potency, µM (titrated, usually from 57.5 µM), most hits filed as inhibitors; 79% of 500 active; note: nearly all actives have a fitted effect of over 65% in size
Pol iota confirm: Human Pol iota inhibitor confirmatory assay; shares compounds with Pol kappa inh-1; 77% of 1,500 active; Potency, µM, actives largely listed as inhibitors; AID 720496; Pol iota primer extension, TAMRA/BHQ fluorescence
Pol kappa inh-2: confirmation of human DNA polymerase kappa inhibitors | 76% of 920 active | shares compounds with Pol eta inh-1 | purified Pol-kappa, fluorescent strand-displacement substrate | Potency, µM, most hits filed as inhibitors | AID 720501
Pol eta inh-2: Pol eta (human) inhibition, cherry-pick confirmation. shares compounds with Pol eta inh-1. Pol eta primer extension, TAMRA/BHQ fluorescence, 10 min. Potency, µM, most hits filed as inhibitors. 64% of 2,600 active. AID 720502
FEN1 inh-2: confirmation of human FEN1 inhibitors; shares compounds with FEN1 inh-1; Potency, µM, hits mostly inhibitors; FEN1 flap cleavage, TAMRA/BHQ2 fluorogenic DNA substrate; 79% of 880 active; AID 720498; note: nearly all actives have a fitted effect of over 60% in size
A number is an active result; n = inactive; u = inconclusive; x = no result shown; [ ] = another dose, or the depositor's remark. An excerpt weighted towards active compounds, which were near 2.4% of everything screened. Calls come from the whole dose curve; as a rule, active = well fitted curve in the direction sought with a large enough effect; inconclusive = small, poorly fitted or top-dose-only effect, or another doubt; inactive = no such curve, though single readings can be large; an effect the other way counts as inactive or inconclusive.

SMILES	Pol kappa inh-1	POLB inh	Pol eta inh-1	POLI inh	FEN1 inh-1	WRN helicase inh	Pol iota confirm	Pol eta inh-2	FEN1 inh-2	others
COc1ccc(/C=C2\SC(=S)N(CCCC(=O)Nc3cccc(C(=O)O)c3)C2=O)cc1OC	n	n	u	n	n	n	x	x	x
CC(C)Oc1ccc(-c2nc(-c3cccnc3)no2)cc1	n	x	x	n	n	x	x	x	x
O=[N+]([O-])c1ccc(CNc2ccc(F)cc2)s1	n	n	n	n	n	n	x	x	x
CC(=O)Nc1sc2c(c1-c1nc3ccccc3s1)CCN(C(C)C)C2	u	3.55µM	u	u	u	n	18.9	x	12	Pol kappa inh-2=11.9
COc1ccc(C(=O)N2CCC[C@@]3(CCN(C)C3)C2)cc1	n	x	x	x	x	x	x	x	x
Cc1ccc(CCNC(=O)c2cccc(Nc3nc4ccccc4nc3-n3nc(C)cc3C)c2)cc1	n	n	n	n	n	x	x	x	x
CCN(c1ccccc1)S(=O)(=O)c1cc(C(=O)O)ccc1C	n	12.6µM	12.6µM	u	n	n[11.6 µM]	7.52	9.53	u	Pol kappa inh-2=5.32
CC(C)S(=O)(=O)C1=NSC2=NC(=O)/C(=C\c3ccc(OC(=O)c4ccco4)cc3)C(=N)N21	n	n	u	n	n	n	x	x	x
CCOc1ccc(/C=C2\SC(=S)N(N3C(=O)C4CC4C3=O)C2=O)cc1 (centres undefined)	n	n	n	n	n	n	x	x	x
Nc1ccc2cc3[nH]c4cc(N)ccc4c3nc2c1	15.8µM	x	4.47µM	8.91µM	11.2µM	25.1µM	18.9	x	12
O=C(O)CSc1cc(NS(=O)(=O)c2ccc(Br)cc2)c2ccccc2c1O	89.1µM	89.1µM	35.5µM	7.08µM	u	50.1µM	u	u	67.5	Pol kappa inh-2=u
O=C1OC(c2ccc(Br)cc2)=N/C1=C\c1ccco1	n	n	n	n	n	n	x	x	x
N#C/C(=C\c1ccc(OCc2ccc(F)cc2)cc1)C(=O)Nc1cccc(C(=O)O)c1	u	u	40µM	u	u	u	u	u	u	Pol kappa inh-2=42
CCn1cc(C(=O)O)c(=O)c2cc(F)c(N/N=C/c3ccccc3)cc21	n	u	2.5µM	u	u	n	84	2.7	38
COc1ccccc1-c1nn2c(-c3cc(C)[nH]n3)nnc2s1	n	x	x	u	n	x	x	x	x
C=Cc1ccc(CSc2nc(-c3ccccc3C)nc3c2Cc2c(CO)cnc(C)c2O3)cc1	n	n	n	n	n	x	x	x	x
O=C1NC(=S)S/C1=C/c1ccc(N2CCOCC2)o1	u	14.1µM	u	79.4µM	44.7µM	25.1µM	37.7	75.7	37.9	Pol kappa inh-2=84.4
Cc1nnc(NC(=O)c2sc3nc(-c4cccs4)cc(C(F)(F)F)c3c2N)s1	u	35µM	6.3µM	28µM	u	n	42	67	u
CSc1ncc(Cl)c(C(=O)Nc2ccc(S(=O)(=O)N3CCC(C)CC3)cc2)n1	n	n	n	n	n	x	x	x	x
O=S(=O)(c1ccc(Br)cc1)c1nnn2c1nc(NCCc1ccccc1)c1sccc12	n	n	n	n	n	x	x	x	x
COc1cc(/C=C2\SC(=O)N(CC(=O)Nc3ccc(C)cc3)C2=O)cc(Cl)c1OCC(=O)O	u	50.1µM	u	20µM	u	50.1µM	4.23	u	67.5	PGK validate=5.8µM
